Shown are actives, neighbours in structure and some others; about 32% of the full set was active somewhere.
CYP2C9 inh: blocks human cytochrome P450 2C9 | P11712 | CYP2C9 Supersomes, luciferin-H conversion, luminescence | inhibition, % at 5 µM | hit rate 20% among 96,000;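 active = blocking of liver enzyme CYP2C9 beyond about 50% at 5 µM, limit read from the data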
Target sequence (P11712 whole entry, looked up): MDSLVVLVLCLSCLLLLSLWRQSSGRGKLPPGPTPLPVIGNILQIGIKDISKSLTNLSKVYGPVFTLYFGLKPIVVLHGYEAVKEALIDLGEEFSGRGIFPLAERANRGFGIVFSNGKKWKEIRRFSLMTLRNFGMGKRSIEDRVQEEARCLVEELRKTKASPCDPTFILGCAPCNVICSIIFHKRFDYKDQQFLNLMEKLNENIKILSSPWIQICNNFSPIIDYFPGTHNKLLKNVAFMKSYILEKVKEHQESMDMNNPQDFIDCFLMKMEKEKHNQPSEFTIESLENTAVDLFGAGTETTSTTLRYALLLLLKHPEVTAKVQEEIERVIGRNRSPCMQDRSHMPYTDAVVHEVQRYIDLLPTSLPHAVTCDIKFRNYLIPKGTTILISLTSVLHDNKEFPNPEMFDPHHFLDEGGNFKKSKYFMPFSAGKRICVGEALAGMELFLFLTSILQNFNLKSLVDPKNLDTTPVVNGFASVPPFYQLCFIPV
PostGolgi yeast: growth inhibition of a yeast mutant, post-Golgi transport screen; inhibition, % at 10 µM; post-Golgi transport phenotypic cell assay; hit rate 0.9% among 98,000;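 also: yeast cells grown in 1536-well plates; yeast grown about 18 h at 30C before absorbance read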
CYP2C19 activ: increases human CYP2C19 enzyme activity; P33261; recombinant CYP2C19, luciferin-H EGE luminescence; active compounds read high; 0 = fully inhibited enzyme, 1 = untreated enzyme; activation factor at 5 µM; 96,000 tested, under 10 active; AID 1025;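 active = activation factor of at least 2 at 5 µM in the primary screen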;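 also: 0 = wells with 2.5 mM tranylcypromine and 1 = vehicle-only wells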
PostGolgi ctrl: inhibits growth of the yeast control strain; efflux-deficient yeast background strain, growth absorbance A615, 16 h; inhibition, % at 10 µM; hit rate 5% among 98,000; AID 738
CYP2C19 inh: inhibitors of human CYP2C19; P33261; CYP2C19 Supersomes, luciferin-H EGE luminescence, 30 min; inhibition, % at 5 µM; hit rate 21% among 96,000; AID 778;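 active = CYP2C19 inhibition above a set limit at 5 µM in the primary screen, cut at about 50% in these data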;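 also: plate controls were negative control wells for no effect and 2.5 mM tranylcypromine positive control for full effect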
CYP2C9 activ: activators of human CYP2C9. P11712. recombinant CYP2C9, luciferin-H conversion, luminescence; active compounds read high; factor 1 = untreated enzyme, 0 = blocked. activation factor at 5 µM. hit rate 1.4% among 96,000. AID 1024;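 active = activation factor of 2 or more for CYP2C9 at a 5 µM dose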;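 also: 0 = sulfaphenazole-blocked wells and 1 = vehicle-only wells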
* = called active by the depositor. Rule as the data show it, unless noted: active = inhibition above about 30%; inactive = the rest.

COc1ccc(C(=O)Nn2cnc3ccccc3c2=O)c(OC)c1 was read as CYP2C9 inh -6, PostGolgi yeast -11, CYP2C19 activ 0.8, PostGolgi ctrl 4, CYP2C19 inh 24 and CYP2C9 activ 1.1.
Screening CCCCS(=O)CC(COc1ccc(Cl)cc1)OC(=O)c1ccccc1 (stereo unspecified) returned CYP2C9 inh 80*, PostGolgi yeast -4, CYP2C19 activ 0, PostGolgi ctrl 42*, CYP2C19 inh 95* and CYP2C9 activ 0.2.
`Cc1occc1C(=O)NCc1ccc(C(=O)O)o1` gave CYP2C9 inh 1, PostGolgi yeast 21, CYP2C19 activ 1, PostGolgi ctrl 5, CYP2C19 inh -3 and CYP2C9 activ 1.
For CC(=O)CSc1nc(N)c(C#N)c(-c2cccs2)c1C#N the results were CYP2C9 inh 60*, PostGolgi yeast 0, CYP2C19 activ 1.1, PostGolgi ctrl 6, CYP2C19 inh -13 and CYP2C9 activ 0.4.
`COc1cc([C@H]2[C@@H]3CCCC[C@]3(O)CCN2Cc2ccccc2F)ccc1O` gave CYP2C9 inh 37, PostGolgi yeast -6, CYP2C19 activ 0.2, PostGolgi ctrl 3, CYP2C19 inh 83* and CYP2C9 activ 0.6.
Screening O=C(CN1CCC(NC(=O)c2cccc(F)c2)CC1)NCc1ccccc1F returned CYP2C9 inh 1, PostGolgi yeast -2, CYP2C19 activ 0.9, PostGolgi ctrl 11, CYP2C19 inh 8 and CYP2C9 activ 1.
CCOc1cc(S(=O)(=O)Nc2ccc(CC)cc2)ccc1Cl was read as CYP2C9 inh 80*, PostGolgi yeast -8, CYP2C19 activ 0.5, PostGolgi ctrl 41*, CYP2C19 inh 46 and CYP2C9 activ 0.2.
For CN(C)/C=c1\sc2c(C#N)cc(C(=O)c3ccc(Br)cc3)n2c1=O the results were CYP2C9 inh -2, PostGolgi yeast -11, CYP2C19 activ 1.1, PostGolgi ctrl 3, CYP2C19 inh -5 and CYP2C9 activ 1.
For Cn1c2c(c(=O)n(C)c1=O)C(NC(=O)c1ccco1)(C(F)(F)F)C(=O)N2 (stereo unspecified) the results were CYP2C9 inh -7, PostGolgi yeast -11, CYP2C19 activ 1, PostGolgi ctrl 23, CYP2C19 inh 2 and CYP2C9 activ 1.1.
`NC(=O)C1CCN(C(=S)c2cccs2)CC1` gave CYP2C9 inh 3, PostGolgi yeast 10, CYP2C19 activ 0.8, PostGolgi ctrl 7, CYP2C19 inh 23 and CYP2C9 activ 1.
`C=CCn1c(SCC(=O)c2ccc(OC)cc2)nnc1C(C)NC(=O)c1cccs1` (stereo unspecified) gave CYP2C9 inh 5, PostGolgi yeast -9, CYP2C19 activ 1, PostGolgi ctrl 15, CYP2C19 inh -2 and CYP2C9 activ 1.
For CCOC(=O)C1=C(C)NC(C)=C(C(=O)OCC)C1/C=C/c1ccccc1 the results were CYP2C9 inh 70*, PostGolgi yeast -7, CYP2C19 activ 0.3, PostGolgi ctrl 24, CYP2C19 inh 68* and CYP2C9 activ 0.3.
Screening O=C(NCc1ccccc1)C(c1cccs1)N(Cc1cccs1)C(=O)c1cnccn1 (stereo unspecified) returned CYP2C9 inh 23, PostGolgi yeast -7, CYP2C19 activ 0.6, PostGolgi ctrl 4, CYP2C19 inh 40 and CYP2C9 activ 0.8.
Screening CCOC(=O)C(NC(=O)OC(C)C)(Nc1nccs1)C(F)(F)F (stereo unspecified) returned CYP2C9 inh -6, PostGolgi yeast -7, CYP2C19 activ 0.4, PostGolgi ctrl 10, CYP2C19 inh 55* and CYP2C9 activ 1.1.
`O=C(OCc1c(Cl)nc2sccn12)c1cc2c(s1)CCCC2` gave CYP2C9 inh -24, PostGolgi yeast 4, CYP2C19 activ 1.1, PostGolgi ctrl -5, CYP2C19 inh -11 and CYP2C9 activ 1.2.
`O=C(NC(=S)N1CCCCC1)C12CC3CC(CC(C3)C1)C2` gave CYP2C9 inh 4, PostGolgi yeast 21, CYP2C19 activ 0.8, PostGolgi ctrl 33*, CYP2C19 inh 20 and CYP2C9 activ 1.
`COc1ccc(OC)c(C2NC(=O)NC(C)=C2C(=O)Nc2ccc(C)cc2C)c1` (stereo unspecified) gave CYP2C9 inh 24, PostGolgi yeast 9, CYP2C19 activ 0.6, PostGolgi ctrl 0, CYP2C19 inh 44 and CYP2C9 activ 0.8.
COC(=O)Cc1nnc(NC(=O)C(C)C)s1 was read as CYP2C9 inh -2, PostGolgi yeast 7, CYP2C19 activ 1, PostGolgi ctrl 6, CYP2C19 inh -1 and CYP2C9 activ 1.
For CC(C)C(NC(=O)OCc1ccccc1)C(=O)NCC(=O)OC(C)(C)C (stereo unspecified) the results were CYP2C9 inh 14, PostGolgi yeast -3, CYP2C19 activ 0.2, PostGolgi ctrl -9, CYP2C19 inh 83* and CYP2C9 activ 0.9.
`O=C(CSc1nnc(-c2ccccc2O)o1)N1CCc2ccccc2C1` gave CYP2C9 inh 33, PostGolgi yeast 0, CYP2C19 activ 0.4, PostGolgi ctrl 8, CYP2C19 inh 63* and CYP2C9 activ 0.7.
Screening CN(C)S(=O)(=O)Nc1ccc(NS(=O)(=O)N(C)C)c(S(=O)(=O)c2ccccc2)c1 returned CYP2C9 inh 36, PostGolgi yeast 5, CYP2C19 activ 1.1, PostGolgi ctrl -1, CYP2C19 inh -7 and CYP2C9 activ 0.6.
`CCOc1ccc(N2CC(C(=O)Oc3ccccc3)CC2=O)cc1` (stereo unspecified) gave PostGolgi yeast -3 and PostGolgi ctrl 7.
COc1ccc(Cc2nnc(NC(=O)c3cccs3)s2)cc1 was read as CYP2C9 inh 69*, PostGolgi yeast 18, CYP2C19 activ 0.9, PostGolgi ctrl 7, CYP2C19 inh 9 and CYP2C9 activ 0.3.
`Cc1sc2ncnc(NCC(c3ccco3)N3CCCC3)c2c1C` (stereo unspecified) gave CYP2C9 inh 48, PostGolgi yeast 8, CYP2C19 activ 0.7, PostGolgi ctrl 3, CYP2C19 inh 28 and CYP2C9 activ 0.5.
Screening O=C(c1cc2sccc2n1Cc1ccccc1)N1CCCc2ccccc21 returned CYP2C9 inh 95*, PostGolgi yeast -12, CYP2C19 activ 0.1, PostGolgi ctrl 13, CYP2C19 inh 88* and CYP2C9 activ 0.1.
CCOC(=O)COc1ccc(C(=O)NC2CCCCC2)cc1 was read as CYP2C9 inh -202, PostGolgi yeast -5, CYP2C19 activ 0.8, PostGolgi ctrl 6, CYP2C19 inh 22 and CYP2C9 activ 3*.
Cc1ccc(-n2ncc3c(NCc4ccc5c(c4)OCO5)ncnc32)c(C)c1 was read as PostGolgi yeast 4 and PostGolgi ctrl 38*.

Assay outcomes deposited in PubChem by several laboratories.
